Compound activity: PubChem BioAssay, National Center for Advancing Translational Sciences (NCATS)
Only some compounds are listed: those with a hit (about 2.4% of all), similar ones and a draw of the others.
TDP1 block: blocks human tyrosyl-DNA phosphodiesterase 1 | Q9NUW8 | AID 485290 | Potency, µM (series often up to 130 µM), hits mostly inhibitors | actives 0.28% (n = 350,000) | recombinant TDP1, AlphaScreen DNA substrate cleavage; further: nearly all actives have a fitted effect of over 40% in size
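Recombinant human Tdp1 (E. coli-expressed, 1 nM final) preincubated with compounds 15 min at room temperature, then 5'-biotin/3'-phosphotyrosine-FITC DNA substrate (15 nM final) added for 5 min. AlphaScreen beads (10 ug/ml final) added 10 min; cleavage lowers signal.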
Pol iota inh: inhibitors of human DNA polymerase iota; Q9UNA4; Pol iota fluorescent replication assay, 10 min; Potency, µM (highest dose often 115 µM), most hits filed as inhibitors; actives 1% (n = 390,000)
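Pol iota at 10 nM preincubated 15 min with compounds at room temperature; reaction started with fluorescent substrate, 50 nM final. Fluorescence read kinetically at 0 and 10 min; buffer-only wells as negative control.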
Pol eta inh-1: inhibitors of human DNA polymerase eta; AID 588591; actives 1.2% (n = 390,000); Q9Y253; Potency, µM (titrated, usually from 114 µM), usual class: inhibitors; recombinant Pol eta, fluorescent DNA replication assay
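Pol eta at 10 nM preincubated with compounds 15 min at room temperature; reaction started with fluorescent substrate (50 nM final) and read kinetically at 0 and 10 min.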
FEN1 inhibitor: inhibitors of human flap endonuclease 1 | P39748 | Recombinant FEN1 flap cleavage, fluorescence, 15 min | Potency, µM (titrated, usually from 114 µM), actives largely listed as inhibitors | actives 0.35% (n = 390,000); further: nearly all actives have a fitted effect of over 65% in size
Target sequence (P39748 whole entry, looked up): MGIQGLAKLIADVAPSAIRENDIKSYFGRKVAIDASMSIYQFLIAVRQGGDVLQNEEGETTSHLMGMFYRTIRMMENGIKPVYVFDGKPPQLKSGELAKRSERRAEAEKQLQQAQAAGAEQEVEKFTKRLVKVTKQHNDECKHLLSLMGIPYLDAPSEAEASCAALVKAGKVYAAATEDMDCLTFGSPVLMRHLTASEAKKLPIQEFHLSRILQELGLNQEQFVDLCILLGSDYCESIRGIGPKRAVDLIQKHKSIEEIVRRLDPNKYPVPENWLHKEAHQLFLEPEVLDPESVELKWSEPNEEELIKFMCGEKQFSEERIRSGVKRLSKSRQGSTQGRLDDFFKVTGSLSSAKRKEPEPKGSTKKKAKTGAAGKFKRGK
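Reaction started by adding substrate (50 nM final) to 10 nM enzyme after 15 min room-temperature compound preincubation. Reads at 0 and 15 min, with data normalized and fitted to a four-parameter Hill equation.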
POLB inh: DNA polymerase beta (human) inhibition; P06746; Pol beta primer extension/strand displacement, fluorescence kinetic; Potency, µM (highest dose often 114 µM), actives largely listed as inhibitors; actives 1.3% (n = 340,000); AID 485314
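Human Pol beta at 10 nM; strand-displacement substrate 50 nM final. Compound exposure 15 min at room temperature before start, reaction 10 min at room temperature.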
Pol kappa inh-1: blocks human DNA polymerase kappa activity; Q9UBT6; purified Pol kappa, fluorescent DNA synthesis assay, 10 min; Potency, µM (top dose mostly 107 µM), hits mostly inhibitors; actives 0.53% (n = 400,000)
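Pol kappa 10 nM + cpd, 15 min RT; start w/ substrate 50 nM final; fluorescence kinetic read, 0 and 10 min. Neg ctrl: buffer, no enzyme.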
GALK inh confirm: galactokinase (human) inhibition, confirmation; Potency, µM (titrated, usually from 115 µM), actives largely listed as inhibitors; AID 2015; actives 70% (n = 150); purified GALK, Kinase-Glo ATP depletion luminescence; shares compounds with Pol eta inh-1
GALK redox cs: counter-screen for GALK inhibitors: redox cycling H2O2 generation. shares compounds with Pol eta inh-1. Phenol red-HRP H2O2 redox cycling, absorbance 600 nm. actives 40% (n = 150). AID 2035. Potency, µM (doses to about 115 µM), most hits filed as inhibitors
HEK293 tox: reduces HEK-293 cell viability in GALK counter-screen. shares compounds with Pol eta inh-1. HEK-293 viability, ATP luminescence (CellTiter-Glo), 24/48 h. Potency, µM (series often up to 46.1 µM), most hits filed as inhibitors. actives 10% (n = 170). AID 2547
Pol kappa inh-2: Pol kappa (human) inhibition, cherry-pick confirmation | purified Pol-kappa, fluorescent strand-displacement substrate | Potency, µM, most hits filed as inhibitors | shares compounds with Pol eta inh-1 | actives 76% (n = 920) | AID 720501
Pol eta inh-2: confirmation of human DNA polymerase eta inhibitors; shares compounds with Pol eta inh-1; Pol eta primer extension, TAMRA/BHQ fluorescence, 10 min; Potency, µM, most hits filed as inhibitors; actives 64% (n = 2,600)
Of the large screens only hits and unclear results are named; the others gave an inactive call (follow-up assays come after a bar, where shown). The call rests on the fitted dose curve; in most records, active means well fitted curve in the direction sought with a large enough effect; inconclusive means small, poorly fitted or top-dose-only effect, or another doubt; inactive means no such curve, though single readings can be large; an effect the other way counts as inactive or inconclusive.

COc1cc(Cl)c(CC(=O)NO)cc1OC	none (no result: TDP1 block, Pol eta inh-1, POLB inh)
Clc1cccc[n+]1CCc1ccccc1	none (no result: TDP1 block, Pol eta inh-1, POLB inh)
O=C(Cc1ccc(S(=O)(=O)N2CCOCC2)s1)NCC1CCCCC1	Pol eta inh-1 inconclusive, POLB inh inconclusive
Cc1cc2nc3s/c(=C/c4ccc(-c5ccccc5C(=O)O)o4)c(=O)n3c2cc1C	Pol eta inh-1 25µM, POLB inh inconclusive (no result: TDP1 block) | Pol eta inh-2 34
CCS(=O)(=O)C1=NN2C(=N)/C(=C\c3ccc(OS(=O)(=O)c4ccccc4)cc3)C(=O)N=C2S1	Pol iota inh inconclusive, Pol eta inh-1 45µM, POLB inh inconclusive | GALK inh confirm 38µM | GALK redox cs inactive | HEK293 tox inactive
Cc1cc2c(s1)c1cnn(Cc3ccc(C(F)(F)F)cc3F)c(=O)c1n2C	none (no result: Pol iota inh, Pol eta inh-1, FEN1 inhibitor, POLB inh, Pol kappa inh-1)
Cc1nnc(SCC(=O)NC(=O)NCc2ccco2)s1	none
CCOc1cc(C2NC(=O)NC(C)=C2C(C)=O)cc(Cl)c1OCC(=O)O (stereo not given)	Pol iota inh inconclusive, Pol eta inh-1 22µM, POLB inh inconclusive (no result: TDP1 block) | Pol eta inh-2 inconclusive
CCCCNC(=O)Cn1nc(N2CCN(c3ccccc3OC)CC2)ccc1=O	none
COc1ccc(/C=C/C(=O)O)cc1S(=O)(=O)NCc1ccco1	Pol iota inh inconclusive, Pol eta inh-1 56µM, POLB inh inconclusive | Pol eta inh-2 67
CCS(=O)(=O)C1=NSC2=NC(=O)/C(=C\c3ccc(OS(=O)(=O)c4ccccc4)c(OC)c3)C(=N)N21	Pol eta inh-1 40µM, POLB inh inconclusive | GALK inh confirm 47µM | GALK redox cs inactive | HEK293 tox inactive
COc1ccc(C2=Nn3c(nnc3-c3ccccc3Cl)SC2)cc1OC1CCCC1	Pol kappa inh-1 inconclusive (no result: POLB inh) | Pol kappa inh-2 17
Cc1c(C(=O)O)sc2nc3n(c(=O)c12)CCC3	TDP1 block 14µM, Pol iota inh 11µM, Pol eta inh-1 7.9µM, POLB inh 18µM, Pol kappa inh-1 inconclusive | Pol eta inh-2 60
CC[C@H](C)[C@H](NC(=O)[C@H](CCC(=O)O)NC(=O)[C@H](CC(N)=O)NC(=O)[C@@H](N)[C@@H](C)O)C(=O)N[C@H](C(=O)N[C@@H](CCC(=O)O)C(=O)N[C@@H](CCC(=O)O)C(=O)N[C@@H](CCC(N)=O)C(=O)N[C@@H](Cc1ccc(O)cc1)C(=O)N[C@H](C(=O)N1CCC[C@H]1C(=O)N[C@@H](CCC(N)=O)C(=O)N[C@@H](CO)C(=O)N[C@@H](CC(C)C)C(=O)N[C@@H](C)C(=O)N[C@H](C(=O)N[C@@H](CC(C)C)C(=O)N[C@@H](CCC(=O)O)C(=O)N[C@@H](CO)C(=O)N[C@H](C(=O)N[C@@H](Cc1ccccc1)C(=O)N[C@@H](CCC(N)=O)C(=O)N[C@@H](CCC(=O)O)C(=O)N[C@@H](CC(C)C)C(=O)NCC(=O)N[C@@H](CCCCN)C(=O)N[C@@H](CC(C)C)C(=O)N[C@H](C(=O)NCC(=O)N1CCC[C@H]1C(=O)N[C@@H](CC(N)=O)C(=O)N[C@@H](CO)C(=O)N[C@@H](CCC(N)=O)C(=O)O)[C@@H](C)O)C(C)C)[C@@H](C)O)[C@@H](C)O)C(C)C	none (no result: Pol iota inh, Pol eta inh-1, FEN1 inhibitor, POLB inh)
COc1cc(/C=C2\C(=N)N3N=C(S(C)(=O)=O)SC3=NC2=O)ccc1OCCOc1ccc(C)cc1	Pol iota inh inconclusive, Pol eta inh-1 inconclusive (no result: TDP1 block) | Pol kappa inh-2 27 | Pol eta inh-2 inconclusive
COc1cc(-c2nnc(SCC(=O)c3ccccc3)o2)cc(OC)c1OC	none
CCCc1cc(=O)oc2cc(OCC(=O)NC(Cc3c[nH]c4ccc(O)cc34)C(=O)O)c(Cl)cc12 (stereo not given)	Pol iota inh inconclusive, Pol eta inh-1 40µM, Pol kappa inh-1 inconclusive (no result: TDP1 block) | Pol eta inh-2 inconclusive
